Paper PMC3315485, “Probing the Informational and Regulatory Plasticity of a Transcription Factor DNA–Binding Domain”
Positions count from the first letter of the chain named.

Key:
Assay in all cases: MITOMI; MITOMI, 295 K (22 C); buffer, salt and pH not stated in the material; high values mean tight binding
Conditions in all cases: protein: ivt; label: fluorescent; dsDNA, one strand shown
MarA wild type (WQR) = biological target: T1, MarA wild type (WQR) (Escherichia coli, UniProt P0ACH5 1-127)
T1 sequence: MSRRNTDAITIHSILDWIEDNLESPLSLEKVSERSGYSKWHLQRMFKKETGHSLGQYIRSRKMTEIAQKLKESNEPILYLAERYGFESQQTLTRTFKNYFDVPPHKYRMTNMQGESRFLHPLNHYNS
In short: (§1)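 Each fluorescently labelled MarA protein variant, made by in vitro transcription and translation with the RTS E. coli HY kit plus tRNA-lys-bodipy-fl, was tested by MITOMI against 64 synthesized mar binding site variants. Protein and DNA fluorescence were read on Genepix at 295K. Association constants, measured by MITOMI, are reported for each site relative to the highest-affinity site for the same protein variant.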

MarA RQR = biological target: T2, MarA RQR (Escherichia coli, UniProt P0ACH5 1-127, W40R)
T2 sequence: T1 sequence with W40R
In short: as §1

MarA RTR = biological target: T3, MarA RTR (Escherichia coli, UniProt P0ACH5 1-127, W40R;Q43T)
T3 sequence: T1 sequence with W40R, Q43T
In short: as §1

MarA SAR = biological target: T4, MarA SAR (Escherichia coli, UniProt P0ACH5 1-127, W40S;Q43A)
T4 sequence: T1 sequence with W40S, Q43A
In short: as §1

MarA TRR = biological target: T5, MarA TRR (Escherichia coli, UniProt P0ACH5 1-127, W40T;Q43R)
T5 sequence: T1 sequence with W40T, Q43R
In short: as §1

ATGGGCCGTTTTGCTAAAT was tested, and the binding signal (MarA wild type (WQR)) was 0.236 Ka relative to the best site of the variant, the binding signal (MarA RQR) was 0.147 Ka relative to the best site of the variant and the binding signal (MarA RTR) was 0.196 Ka relative to the best site of the variant. The binding signal (MarA SAR) was 0.575 Ka relative to the best site of the variant and the binding signal (MarA TRR) was 0.368 Ka relative to the best site of the variant.

ATGTGGCGTTTTGCTAAAT was tested, and the binding signal (MarA wild type (WQR)) was 0.242 Ka relative to the best site of the variant, the binding signal (MarA RQR) was 0.105 Ka relative to the best site of the variant and the binding signal (MarA RTR) was 0.165 Ka relative to the best site of the variant. For the same sequence, the binding signal (MarA SAR) was 0.152 Ka relative to the best site of the variant and the binding signal (MarA TRR) was 0.493 Ka relative to the best site of the variant.

With ATGGCTCGTTTTGCTAAAT the binding signal (MarA wild type (WQR)) was 0.35 Ka relative to the best site of the variant, the binding signal (MarA RQR) was 0.759 Ka relative to the best site of the variant and the binding signal (MarA RTR) was 0.904 Ka relative to the best site of the variant. For the same sequence, the binding signal (MarA SAR) was 0.656 Ka relative to the best site of the variant and the binding signal (MarA TRR) was 0.362 Ka relative to the best site of the variant.

With ATGCATCGTTTTGCTAAAT the binding signal (MarA wild type (WQR)) was 0.317 Ka relative to the best site of the variant, the binding signal (MarA RQR) was 0.112 Ka relative to the best site of the variant and the binding signal (MarA RTR) was 0.186 Ka relative to the best site of the variant. For the same sequence, the binding signal (MarA SAR) was 0.449 Ka relative to the best site of the variant and the binding signal (MarA TRR) was 0.422 Ka relative to the best site of the variant.
